The source made the active and inactive calls. Unless noted, the rule behind the calls is not given here.
How the values were obtained:
[1] = compounds binding Alexa647 anti-His antibody – biochemical, small-molecule microarray, 635 nm fluorescence, artefact control for SMM control protein annotation, primary screen (AID 1128); settings: higher = more signal;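 note: score merges feature fluorescence with signal-to-noise for each printed compound spot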
[2] = tested on: Human papillomavirus type 1a E7 protein (residues 1-88); experiment: HPV1a E7 small-molecule binders, primary screen, biochemical, small-molecule microarray, residues 1-88, 635 nm (AID 1129); settings: small-molecule microarray binding, fluorescence 635 nm; higher = more signal
[3] = biological target: Focal adhesion kinase 1 (Homo sapiens) (UniProt Q05397); experiment: PTK2 protein binding on printed compound slides – biochemical, small-molecule microarray, 635/667 nm fluorescence, BSA, DTT, primary screen (AID 1130); settings: 635 nm fluorescence, higher = more signal;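 note: composite of spot emission at 667 nm and signal to noise over triplicate slides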
[4] = tested on: Fibrinogen (Alexa647-labelled); experiment: Alexa647-fibrinogen binding to printed small molecules – biochemical, small-molecule microarray, 635/667 nm fluorescence, artefact control for SMM control-protein annotation, profiling panel (AID 1131); settings: fibrinogen-A647 binding fluorescence, higher = more signal;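 note: z-score merges 667 nm fluorescence with per-spot signal-to-noise over triplicate slides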
[5] = biological target: Follistatin (Homo sapiens) (UniProt P19883); experiment: FST protein binding to printed compounds – biochemical, small-molecule microarray, 635/667 nm fluorescence, primary screen (AID 1132); settings: 635 nm fluorescence, higher = more signal
[6] = biological target: Fibroblast growth factor 2 (Homo sapiens) (UniProt P09038); experiment: basic fibroblast growth factor binding to printed compounds – biochemical, small-molecule microarray, 635/667 nm fluorescence, primary screen (AID 1133); settings: FGF2, fluorescence 635/667, higher = more signal
[7] = JC-1 mitochondrial potential readout, lung cancer cells – cell-based, A549, JC-1 fluorescence, basal, 24 h, 100 nL, profiling panel (AID 1138); settings: higher = more signal;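 note: A549 lung adenocarcinoma cells under basal conditions with no added stimulus; test concentration not given here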
Lefty1 = Lefty1 protein binding to printed compounds – biochemical, small-molecule microarray, 635/667 nm fluorescence, primary screen (AID 1139); settings: fluorescence 635/667, higher = more signal
[8] = tested on: wheat germ agglutinin (Triticum aestivum), Alexa647-labelled; experiment: Alexa647-WGA lectin binding to printed small molecules – biochemical, small-molecule microarray, 635/667 nm fluorescence, artefact control for SMM control-protein annotation, profiling panel (AID 1140); settings: WGA-A647 binding, 635 nm fluorescence, higher = more signal;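 note: score merges 667 nm feature emission with signal to noise over triplicate slides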
[9] = biological target: Luciferin 4-monooxygenase (Photinus pyralis) (UniProt P08659); experiment: inhibition of purified Photinus pyralis luciferase – biochemical, luminescence, purified enzyme, 2006 set, primary screen (AID 1141); settings: purified firefly luciferase, SteadyGlo luminescence, 30 min; higher = more signal, called active from +8 up or from −8 down;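 note: cell-free assay with purified firefly luciferase at 100 ng per well in PBS; test concentration not given here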
[10] = tested on: Wnt5a (protein binding on small-molecule microarray); experiment: small molecules binding Wnt5a protein – biophysical, small-molecule microarray, 635/667 nm fluorescence, primary screen (AID 1142); settings: 635 nm fluorescence, higher = more signal;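 note: fluorescence read at 667 nm with signal to noise per printed feature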
[11] = ATP-based viability of Huh7 replicon cells – cell-based, CellTiter-Glo luminescence, basal, 48 h, cytotoxicity control for HCV replication inhibitor project, primary screen (AID 1143); settings: higher = more signal, called active from +8 up or from −8 down;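 note: Huh7 hepatoma cells carrying a hepatitis C replication reporter with no stimulus; test concentration not given here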
[12] = Pseudomonas biofilm growth suppression – PAO1 strain, BacTiter-Glo luminescence, LB-PBS, primary screen (AID 1144); settings: P. aeruginosa PAO1 biofilm, 12 h, higher = more signal
[13] = basal CRE-LacZ reporter activity in PC12 – cell-based, unstimulated, primary screen (AID 1145); settings: no forskolin, luminescence, 4.5 h, higher = more signal, called active from +8 up or from −8 down
[14] = forskolin-driven CRE-LacZ activity in PC12 – cell-based, CRE-LacZ reporter, forskolin-stimulated, primary screen (AID 1146); settings: luminescence, 4.5 h, higher = more signal, called active from +8 up or from −8 down;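 note: PC12 cells with 6xCRE LacZ reporter stimulated by forskolin 10 µM; beta-galactosidase reporter signal reflecting CREB driven transcription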
[15] = biological target: Streptavidin (Streptomyces avidinii) (UniProt P22629); experiment: compounds binding control protein streptavidin – biophysical, small-molecule microarray, 635/667 nm fluorescence, artefact control for SMM compound annotation, primary screen (AID 1147); settings: higher = more signal;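 note: signal reflects streptavidin binding to arrayed compounds as a control protein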
[16] = probe aInhba binding on compound microarray – biochemical, small-molecule microarray, 635/667 nm fluorescence, primary screen (AID 1148); settings: higher = more signal;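 note: score merges 667nm spot fluorescence with signal-to-noise for antibody binding to printed compounds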
Torsin-1A (Homo sapiens) [17] = biological target: Torsin-1A (Homo sapiens) (UniProt O14656); experiment: TOR1A wild-type binding on microarray – cell lysate, small-molecule microarray, lysate, 635/667 nm, primary screen (AID 1149); settings: COS7 hTOR1A-WT lysate, 635 nm fluorescence, higher = more signal
Torsin-1A (Homo sapiens) [18] = biological target: Torsin-1A (Homo sapiens) (UniProt O14656); experiment: torsin A mutant lysate binding on microarrays – cell lysate, small-molecule microarray, COS7 lysate, 635/667 nm fluorescence, primary screen (AID 1150); settings: COS7 hTOR1A mutant lysate, 635 nm fluorescence, higher = more signal;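 note: score pools 667 nm emission and signal to noise measuring lysate protein binding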
[19] = tested on: Sonic hedgehog protein (Shh); experiment: Sonic hedgehog microarray binding compounds – biochemical, small-molecule microarray, 635/667 nm fluorescence, primary screen (AID 1151); settings: 635 nm fluorescence, higher = more signal;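 note: Shh protein binding to compounds spotted on small-molecule microarray slides; score combines spot fluorescence intensity with signal-to-noise across triplicate slides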

Chain of Streptavidin (Streptomyces avidinii) (P22629 whole entry, looked up): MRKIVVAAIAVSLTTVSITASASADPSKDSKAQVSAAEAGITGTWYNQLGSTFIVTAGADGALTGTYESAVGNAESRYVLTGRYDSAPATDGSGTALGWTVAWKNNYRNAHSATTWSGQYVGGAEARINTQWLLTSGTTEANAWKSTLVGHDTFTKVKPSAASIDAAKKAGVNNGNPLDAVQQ
Chain of Luciferin 4-monooxygenase (Photinus pyralis) (P08659 whole entry, looked up): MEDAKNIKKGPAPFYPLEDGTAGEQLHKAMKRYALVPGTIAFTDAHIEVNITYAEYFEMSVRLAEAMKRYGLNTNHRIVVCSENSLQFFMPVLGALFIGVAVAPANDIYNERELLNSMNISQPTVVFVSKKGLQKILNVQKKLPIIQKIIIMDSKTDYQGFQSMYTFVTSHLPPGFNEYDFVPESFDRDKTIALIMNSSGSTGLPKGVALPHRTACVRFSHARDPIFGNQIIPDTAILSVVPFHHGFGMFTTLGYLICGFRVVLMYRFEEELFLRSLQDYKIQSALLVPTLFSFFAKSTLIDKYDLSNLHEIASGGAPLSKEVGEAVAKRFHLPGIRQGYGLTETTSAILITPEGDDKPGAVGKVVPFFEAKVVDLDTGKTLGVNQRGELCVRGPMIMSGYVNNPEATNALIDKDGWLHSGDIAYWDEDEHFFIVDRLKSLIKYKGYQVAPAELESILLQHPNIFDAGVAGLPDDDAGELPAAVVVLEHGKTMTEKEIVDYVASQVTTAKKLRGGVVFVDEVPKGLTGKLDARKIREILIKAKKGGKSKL
Chain of Torsin-1A (Homo sapiens) (O14656 whole entry, looked up): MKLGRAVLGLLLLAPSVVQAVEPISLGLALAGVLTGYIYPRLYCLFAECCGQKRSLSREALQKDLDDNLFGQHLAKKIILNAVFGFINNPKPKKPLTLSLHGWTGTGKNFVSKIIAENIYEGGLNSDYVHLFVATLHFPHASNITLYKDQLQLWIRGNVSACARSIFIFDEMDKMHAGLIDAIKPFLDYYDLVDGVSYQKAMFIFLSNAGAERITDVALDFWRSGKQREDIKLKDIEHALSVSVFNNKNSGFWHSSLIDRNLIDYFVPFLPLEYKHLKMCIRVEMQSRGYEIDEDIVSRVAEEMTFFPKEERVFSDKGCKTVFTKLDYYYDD
Chain of Focal adhesion kinase 1 (Homo sapiens) (Q05397 whole entry, looked up): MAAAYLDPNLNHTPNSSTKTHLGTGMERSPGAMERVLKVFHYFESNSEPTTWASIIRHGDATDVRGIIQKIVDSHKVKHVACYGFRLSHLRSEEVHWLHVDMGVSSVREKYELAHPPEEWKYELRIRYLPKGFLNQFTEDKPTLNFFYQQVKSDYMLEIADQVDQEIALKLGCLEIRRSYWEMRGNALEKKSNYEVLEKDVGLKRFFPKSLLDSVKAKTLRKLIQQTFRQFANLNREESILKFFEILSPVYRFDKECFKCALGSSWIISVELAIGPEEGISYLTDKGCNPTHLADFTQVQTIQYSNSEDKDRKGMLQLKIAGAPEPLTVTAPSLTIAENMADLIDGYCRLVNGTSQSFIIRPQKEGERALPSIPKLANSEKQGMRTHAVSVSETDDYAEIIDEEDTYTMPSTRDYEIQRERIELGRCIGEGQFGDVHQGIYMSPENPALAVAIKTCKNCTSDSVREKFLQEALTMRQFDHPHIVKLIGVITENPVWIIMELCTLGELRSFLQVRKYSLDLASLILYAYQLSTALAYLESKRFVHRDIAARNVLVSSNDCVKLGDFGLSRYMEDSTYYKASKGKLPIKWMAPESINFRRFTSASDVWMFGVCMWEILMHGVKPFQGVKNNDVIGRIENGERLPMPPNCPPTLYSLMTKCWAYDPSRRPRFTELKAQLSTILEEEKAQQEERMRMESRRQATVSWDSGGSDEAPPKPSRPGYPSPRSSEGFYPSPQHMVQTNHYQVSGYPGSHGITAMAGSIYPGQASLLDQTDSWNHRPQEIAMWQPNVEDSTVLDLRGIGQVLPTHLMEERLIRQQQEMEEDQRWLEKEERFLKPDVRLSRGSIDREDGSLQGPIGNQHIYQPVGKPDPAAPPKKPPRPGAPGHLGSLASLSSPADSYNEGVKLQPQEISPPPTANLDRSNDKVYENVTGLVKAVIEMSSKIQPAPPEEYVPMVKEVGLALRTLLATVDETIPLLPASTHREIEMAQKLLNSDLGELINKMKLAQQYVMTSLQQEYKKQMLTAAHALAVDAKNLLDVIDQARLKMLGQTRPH
Chain of Follistatin (Homo sapiens) (P19883 whole entry, looked up): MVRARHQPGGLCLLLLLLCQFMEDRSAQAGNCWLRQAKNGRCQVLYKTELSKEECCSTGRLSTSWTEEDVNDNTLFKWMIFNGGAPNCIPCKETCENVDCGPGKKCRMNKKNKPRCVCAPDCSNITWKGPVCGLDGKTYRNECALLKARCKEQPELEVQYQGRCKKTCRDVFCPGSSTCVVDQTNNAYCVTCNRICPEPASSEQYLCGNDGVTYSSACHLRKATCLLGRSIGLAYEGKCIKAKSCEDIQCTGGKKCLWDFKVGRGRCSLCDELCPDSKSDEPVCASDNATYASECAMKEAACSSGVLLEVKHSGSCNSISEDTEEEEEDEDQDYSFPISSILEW
Chain of Fibroblast growth factor 2 (Homo sapiens) (P09038 whole entry, looked up): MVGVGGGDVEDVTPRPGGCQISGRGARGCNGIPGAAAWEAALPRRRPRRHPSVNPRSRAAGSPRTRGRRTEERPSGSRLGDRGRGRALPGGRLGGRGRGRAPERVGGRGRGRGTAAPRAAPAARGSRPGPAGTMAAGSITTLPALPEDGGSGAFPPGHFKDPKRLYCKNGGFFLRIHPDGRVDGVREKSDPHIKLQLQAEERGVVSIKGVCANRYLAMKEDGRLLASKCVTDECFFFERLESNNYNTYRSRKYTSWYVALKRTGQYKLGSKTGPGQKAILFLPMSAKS

SMILES	composite z-score [1]	composite z-score [2]	composite z-score [3]	composite z-score [4]	composite z-score [5]	composite z-score [6]	z-score [7]	composite z-score (Lefty1)	composite z-score [8]	z-score [9]	composite z-score [10]	z-score [11]	z-score [12]	z-score [13]	z-score [14]	composite z-score [15]	composite z-score [16]	composite z-score (Torsin-1A (Homo sapiens) [17])	composite z-score (Torsin-1A (Homo sapiens) [18])	composite z-score [19]
Cc1ccc(NN2C(C(O)c3c(F)cccc3Cl)C=CC3C(=O)N(C4CCCCC4)C(=O)C32)cc1 (stereo not given)	1.5	1.2	0.601	1.04	0.842	-0.413	1.19	-0.209	1.26	0.289 (inactive)	0.361	-3.26 (inactive)	-0.933 (inactive)	-0.0787 (inactive)	0.355 (inactive)	1.75	-0.0675	0.0334	0.448	-0.216
[N-]=[N+]=Nc1ccccc1C[C@]1(C(=O)NCC(O)CO)COC(c2ccc(OCCCO)cc2)=N1 (stereo not given in full)	1.91	1.23	0.352	0.579	-0.0953	-0.483	2	-0.729	0.14	-4.04 (inactive)	0.123	-0.231 (inactive)	-0.3 (inactive)	0.493 (inactive)	-1.1 (inactive)	0.305	-0.0131	1.3	1.72	-1.46
Cc1ccc(S[C@]2(C(=O)NCCN3CCOCC3)CC(=O)N(Cc3ccccc3Cl)[C@@H]2c2ccc(CO)cc2I)cc1	-0.882	-0.227	1.09	-0.646	-0.349	0.388	1.08	-1.57	0.498	-0.43 (inactive)	0.0976	-2.1 (inactive)	-0.0266 (inactive)	-0.581 (inactive)	0.631 (inactive)	-0.343	0.658	-1.69	0.75	-0.316
CC[C@@H]1C=C(C(=O)O)[C@H](c2ccc(C#N)cc2)N1S(=O)(=O)c1ccc(C)cc1	3.35	0.845	0.941	-0.0509	-0.594	-0.105	-0.0902	-0.833	1.09	0.522 (inactive)	0.413	-0.857 (inactive)	0.24 (inactive)	-0.975 (inactive)	-0.397 (inactive)	0.569	-0.157	1.26	1.65	0.0698
COCCOC(=O)N1C(=O)[C@@]2(c3cc(C#CC4(O)CCCCCC4)ccc31)[C@H](C(=O)N1CCc3cc(OC)c(OC)cc3C1)[C@H]1C(=O)O[C@H](c3ccccc3)[C@H](c3ccccc3)N1[C@@H]2c1ccc(OCCO)cc1	0.244	0.867	1.06	0.682	1.29	1.32	-1.11	1.23	0.475	-1.07 (inactive)	0.536	-1.38 (inactive)	-0.555 (inactive)	-0.465 (inactive)	0.581 (inactive)	1.04	-0.0736	0.71	0.362	1.58
